The test system of this test is HEK293 WT BDD-FVIII-Gluc. Briefly: secreted FVIII-Gluc luciferase Z-score vs DMSO control; higher = more FVIII-Gluc secretion. The conditions noted are these: 5 µM. The procedure:
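Natural plant-compound library (480 compounds, ST catalogue IDs) screened on HEK293 cells stably expressing WT BDD-FVIII-Gaussia luciferase fusion at 5 µM. Secreted Gluc activity in the medium is given as a Z-score relative to DMSO controls.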

Consider `CN1C(CC(=O)c2ccccc2)CCC[C@H]1CC(O)c1ccccc1` (some centres not stated), for which the “secreted FVIII-Gluc luciferase Z-score” value was -0.246.

For the compound `COC1C(O)C(O)C(O)C(O)C1O` (configuration not stated), the “secreted FVIII-Gluc luciferase Z-score” value turned out to be 0.358.

`CC/C=C\C[C@H]1C(=O)CC[C@@H]1CC(=O)O`: the “secreted FVIII-Gluc luciferase Z-score” value worked out at 0.253.

In the case of `COC(=O)C1(O)CC(O)C(NC(C)=O)C(C(O)C(O)CO)O1` (configuration not stated), the “secreted FVIII-Gluc luciferase Z-score” value turned out to be 0.68.

Take `O=C(/C=C/c1ccc(O)cc1)c1c(O)cc(O)cc1O`: the “secreted FVIII-Gluc luciferase Z-score” value is 0.157.

As for `Cc1cc(=O)oc2cc(O[C@@H]3O[C@H](C(=O)O)[C@@H](O)[C@H](O)[C@H]3O)ccc12`, the “secreted FVIII-Gluc luciferase Z-score” value turned out to be 0.123.

As for `N=C(N)NCCC[C@H](N)C(=O)O`, the “secreted FVIII-Gluc luciferase Z-score” value was 0.938.

Take `O=c1cc[nH]c(=S)[nH]1`: the “secreted FVIII-Gluc luciferase Z-score” value is 0.275.

As for `N[C@H](CCC(=O)O)C(=O)O`, the “secreted FVIII-Gluc luciferase Z-score” value was -0.453.

On to `COC1=CC(=O)CC(C)C12Oc1c(Cl)c(OC)cc(OC)c1C2=O` (configuration not stated), for which the “secreted FVIII-Gluc luciferase Z-score” value turned out to be 0.0156.

With `C=C1C(=O)O[C@@H]2C3OC3(C)CC/C=C(\C)CC[C@@H]12` (some centres not stated), the “secreted FVIII-Gluc luciferase Z-score” value was -0.0355.

Turning to `CC1(C)CC[C@]2(C(=O)O)CC[C@]3(C)C(=CCC4[C@@]5(C)CC[C@H](O)C(C)(C)C5[C@H](O)C[C@]43C)C2C1` (some centres not stated), the “secreted FVIII-Gluc luciferase Z-score” value worked out at 0.207.

For `C[C@@H]1C(=O)O[C@H]2[C@@H](O)[C@@]34[C@H]5CC(C(C)(C)C)[C@]36[C@@H](OC(=O)[C@@H]6O)O[C@@]4(C(=O)O5)[C@@]12O` (some centres not stated), the “secreted FVIII-Gluc luciferase Z-score” value is 0.119.

Regarding `Cc1ccc2oc(-c3ccccc3)c(O)c(=O)c2c1`, the “secreted FVIII-Gluc luciferase Z-score” value was 1.13.

Turning to `O=C1C[C@@H](c2ccccc2)Oc2cc(O)cc(O)c21`, the “secreted FVIII-Gluc luciferase Z-score” value came out at 0.733.

With `CC(=O)Nc1nc2nc[nH]c2c(=O)[nH]1`, the “secreted FVIII-Gluc luciferase Z-score” value worked out at 0.475.

In the case of `OCC1OC(n2cnc3cncnc32)C(O)C1O` (configuration not stated), the “secreted FVIII-Gluc luciferase Z-score” value is -0.247.

For the compound `C[C@H](CCC(=O)O)[C@H]1CC[C@H]2[C@@H]3C(=O)C[C@@H]4CC(=O)CC[C@]4(C)[C@H]3CC(=O)[C@]12C`, the “secreted FVIII-Gluc luciferase Z-score” value was 0.818.

For the compound `Cc1cc2nc3c(=O)[nH]c(=O)nc-3n(CC(O)C(O)C(O)CO)c2cc1C` (configuration not stated), the “secreted FVIII-Gluc luciferase Z-score” value was determined as 0.252.

On to `CC[C@@H]1OC(=O)[C@@H](C)[C@H](O[C@H]2C[C@@](C)(OC)[C@@H](O)[C@H](C)O2)C(C)[C@H](O[C@H]2O[C@@H](C)C[C@@H](N(C)C)[C@@H]2O)[C@@](C)(O)C[C@H](C)C(=O)[C@@H](C)[C@H](O)[C@@]1(C)O` (some centres not stated), for which the “secreted FVIII-Gluc luciferase Z-score” value is -1.17.

As for `Cc1cc(O)c2c(c1)C(=O)c1cc(O)cc(O)c1C2=O`, the “secreted FVIII-Gluc luciferase Z-score” value was -0.0482.

As to `COc1c(O)cc2oc3cc(O)c(CC=C(C)C)c(O)c3c(=O)c2c1CC=C(C)C`, the “secreted FVIII-Gluc luciferase Z-score” value worked out at 0.316.

The values are drawn from the supplement of paper PMC12024529.
